Measured values: PubChem BioAssay (NCATS)
Inconclusive results are not listed. Calls of active or inactive are those of the source. Calls come from the whole dose curve; as a rule, active = well fitted curve in the direction sought with a large enough effect; inconclusive = small, poorly fitted or top-dose-only effect, or another doubt; inactive = no such curve, though single readings can be large; an effect the other way counts as inactive or inconclusive.

Key:
NIH3T3 = test: qHTS assay to identify novel small-molecules to repurpose for Merkel cell carcinoma treatment (AID 1296009); conditions: MCC and control cell lines, CellTiter-Glo viability, 72 h; at 44.8 µM (top of the series) unless noted; note: nearly all actives have a fitted effect of over 60% in size
How it was run: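 Cells were incubated with compound for 72 hr at 37 degree celsius before CellTiter-Glo addition. Luminescence was normalized with no-cell wells as full cytotoxicity and DMSO as baseline.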

C33A = test: Primary qHTS to identify gynecologic anti-cancer compounds using libraries of approved drugs and bioactive compounds (AID 1345084); conditions: Gynecologic cancer cell panel viability, ATPlite luminescence, 48 h; series mostly up to 57.5 µM; note: % is set by controls: 0 for no effect and ±100 for the full control effect; nearly all actives have a fitted effect of over 55% in size
How it was run: (§1)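 Cells, 1,000 per well, plated 16 h, then exposed 48 h at 37 C to compounds. Viability by ATPlite luminescence after 15 min at room temperature.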

CAOV3 = test: as above; conditions: Gynecologic cancer cell panel viability, ATPlite luminescence, 48 h; series mostly up to 57.5 µM
How it was run: as §1

CASKI = test: as above; conditions: Gynecologic cancer cell panel viability, ATPlite luminescence, 48 h; series mostly up to 57.5 µM
How it was run: as §1

Es-2 = test: as above; conditions: Gynecologic cancer cell panel viability, ATPlite luminescence, 48 h; series mostly up to 57.5 µM
How it was run: as §1

HeLa = test: as above; conditions: Gynecologic cancer cell panel viability, ATPlite luminescence, 48 h; series mostly up to 57.5 µM
How it was run: as §1

Hek293T = test: as above; conditions: Gynecologic cancer cell panel viability, ATPlite luminescence, 48 h, control line for the selectivity index; series mostly up to 57.5 µM
How it was run: as §1

JEG-3 = test: as above; conditions: Gynecologic cancer cell panel viability, ATPlite luminescence, 48 h; series mostly up to 57.5 µM
How it was run: as §1

OV90 = test: as above; conditions: Gynecologic cancer cell panel viability, ATPlite luminescence, 48 h; series mostly up to 57.5 µM
How it was run: as §1

PA-1 = test: as above; conditions: Gynecologic cancer cell panel viability, ATPlite luminescence, 48 h; series mostly up to 57.5 µM
How it was run: as §1

SKOV3 = test: as above; conditions: Gynecologic cancer cell panel viability, ATPlite luminescence, 48 h; series mostly up to 57.5 µM
How it was run: as §1

Tov-21-G = test: as above; conditions: Gynecologic cancer cell panel viability, ATPlite luminescence, 48 h; series mostly up to 57.5 µM
How it was run: as §1

Tov112D = test: as above; conditions: Gynecologic cancer cell panel viability, ATPlite luminescence, 48 h; series mostly up to 57.5 µM
How it was run: as §1

COc1ccc(C2OCC3C(c4cc(OC)c5c(c4)OCO5)OCC23)cc1OC (stereo unspecified)
inactive: outcome (NIH3T3) inactive [at 17.4 µM] | Potency (C33A) | Potency (CAOV3) | outcome (CASKI) | Potency (Es-2) | Potency (HeLa) | Potency (Hek293T) | Potency (JEG-3) | Potency (OV90) | Potency (PA-1) | Potency (SKOV3) | Potency (Tov-21-G) | Potency (Tov112D)

COc1ccc(/C=C/C(=O)O[C@@H]2[C@@H](O[C@@H]3O[C@H](CO)[C@@H](O)[C@H](O)[C@H]3O)[C@@H](O)[C@H](O[C@H]3C4C=CO[C@@H](O[C@@H]5O[C@H](CO)[C@@H](O)[C@H](O)[C@H]5O)C4[C@@]4(CO)O[C@@H]34)O[C@H]2C)cc1 (stereo partly specified)
inactive: outcome (NIH3T3) inactive [at 9.27 µM] | activity change, negative = cytotoxicity (C33A) -3.09% [at 11.6 µM] | activity change, negative = cytotoxicity (CAOV3) -4.58% [at 11.6 µM] | activity change, negative = cytotoxicity (CASKI) 6.26% [at 11.6 µM] | activity change, negative = cytotoxicity (Es-2) 3.1% [at 11.6 µM] | activity change, negative = cytotoxicity (HeLa) 5.69% [at 11.6 µM] | activity change, negative = cytotoxicity (Hek293T) 2.2% [at 11.6 µM] | activity change, negative = cytotoxicity (JEG-3) 7.02% [at 11.6 µM] | activity change, negative = cytotoxicity (OV90) 9.16% [at 11.6 µM] | activity change, negative = cytotoxicity (PA-1) -1.37% [at 11.6 µM] | activity change, negative = cytotoxicity (SKOV3) 1.14% [at 11.6 µM] | activity change, negative = cytotoxicity (Tov-21-G) 4.96% [at 11.6 µM] | activity change, negative = cytotoxicity (Tov112D) 0.569% [at 11.6 µM]

CC1=C(CO)CC(C(C)C2CCC3C4CC=C5CC(OC6OC(COC7OC(CO)C(O)C(O)C7O)C(O)C(O)C6O)CC(O)C5(C)C4CCC23C)OC1=O (stereo unspecified)
inactive: outcome (NIH3T3) inactive [at 17.4 µM] | Potency (C33A) | Potency (CAOV3) | outcome (CASKI) | Potency (Es-2) | Potency (HeLa) | Potency (Hek293T) | Potency (JEG-3) | Potency (OV90) | Potency (PA-1) | Potency (SKOV3) | Potency (Tov-21-G) | Potency (Tov112D)

C=C1CC/C=C(/CO)C(=O)C[C@@H]2[C@@H]1C[C@@]2(C)COC(C)=O
inactive: outcome (NIH3T3) | Potency (C33A) | Potency (CAOV3) | outcome (CASKI) | Potency (Es-2) | Potency (HeLa) | Potency (Hek293T) | Potency (JEG-3) | Potency (OV90) | Potency (PA-1) | Potency (SKOV3) | Potency (Tov-21-G) | Potency (Tov112D)

C=C(C)[C@@H]1CC[C@]2(C(=O)O)CC[C@]3(C)C(CCC4[C@]5(C)C(CC[C@]43C)C(C)(C)[C@@H](O)[C@@H]5C(=O)O)C12 (stereo partly specified)
inactive: outcome (NIH3T3) inactive [at 17.4 µM] | Potency (C33A) | Potency (CAOV3) | outcome (CASKI) | Potency (Es-2) | Potency (HeLa) | Potency (Hek293T) | Potency (JEG-3) | Potency (OV90) | Potency (PA-1) | Potency (SKOV3) | Potency (Tov-21-G) | Potency (Tov112D)

COc1cc(/C=C/C(=O)O)ccc1O[C@@H]1O[C@H](CO)[C@@H](O)[C@H](O)[C@H]1O[C@@H]1OC[C@](O)(CO)[C@H]1O
inactive: outcome (NIH3T3) inactive [at 17.4 µM] | Potency (C33A) | Potency (CAOV3) | outcome (CASKI) | Potency (Es-2) | Potency (HeLa) | Potency (Hek293T) | Potency (JEG-3) | Potency (OV90) | Potency (PA-1) | Potency (SKOV3) | Potency (Tov-21-G) | Potency (Tov112D)

O=C(OC[C@H]1O[C@@H](Oc2ccccc2COC(=O)C2(O)C=CCCC2O)[C@H](O)[C@@H](O)[C@@H]1O)c1ccccc1 (stereo partly specified)
inactive: outcome (NIH3T3) inactive [at 17.4 µM] | Potency (C33A) | Potency (CAOV3) | outcome (CASKI) | Potency (Es-2) | Potency (HeLa) | Potency (Hek293T) | Potency (JEG-3) | Potency (OV90) | Potency (PA-1) | Potency (SKOV3) | Potency (Tov-21-G) | Potency (Tov112D)

CC[C@H]1OC(=O)[C@H](C)[C@@H](O[C@H]2C[C@@](C)(OC)[C@@H](O)[C@H](C)O2)C(C)[C@@H](O[C@@H]2O[C@H](C)C[C@H](N(C)C)[C@H]2O)[C@](C)(O)C[C@@H](C)CN(C)[C@H](C)[C@@H](O)[C@]1(C)O (stereo partly specified)
inactive: outcome (NIH3T3) | Potency (C33A) | Potency (CAOV3) | outcome (CASKI) | Potency (Es-2) | Potency (HeLa) | Potency (Hek293T) | Potency (JEG-3) | Potency (OV90) | Potency (PA-1) | Potency (SKOV3) | Potency (Tov-21-G) | Potency (Tov112D)

NC(=O)[C@H](Cc1ccccc1)NC(=O)[C@H](CCCN=C(N)N)NC(=O)C12CC3CC(CC(C3)C1)C2
inactive: outcome (NIH3T3) inactive [at 9.27 µM] | activity change, negative = cytotoxicity (C33A) 15.1% [at 11.6 µM] | activity change, negative = cytotoxicity (CAOV3) 15.6% [at 11.6 µM] | activity change, negative = cytotoxicity (CASKI) 5.13% [at 11.6 µM] | activity change, negative = cytotoxicity (Es-2) 7.15% [at 11.6 µM] | activity change, negative = cytotoxicity (HeLa) 9.3% [at 11.6 µM] | activity change, negative = cytotoxicity (Hek293T) 9.9% [at 11.6 µM] | activity change, negative = cytotoxicity (JEG-3) 17.3% [at 11.6 µM] | activity change, negative = cytotoxicity (OV90) -0.378% [at 11.6 µM] | activity change, negative = cytotoxicity (PA-1) 5.55% [at 11.6 µM] | activity change, negative = cytotoxicity (SKOV3) 6.06% [at 11.6 µM] | activity change, negative = cytotoxicity (Tov-21-G) 4.32% [at 11.6 µM] | activity change, negative = cytotoxicity (Tov112D) -1.65% [at 11.6 µM]

O=C1C(Cl)=C(N2CCOCC2)C(=O)N1c1ccc(Cl)c(Cl)c1
inactive: outcome (NIH3T3) inactive [at 17.4 µM] | Potency (C33A) | Potency (CAOV3) | outcome (CASKI) | Potency (Es-2) | Potency (HeLa) | Potency (Hek293T) | Potency (JEG-3) | Potency (OV90) | Potency (PA-1) | Potency (SKOV3) | Potency (Tov-21-G) | Potency (Tov112D)

C[C@@H]1O[C@@H](O[C@H]2[C@H](O[C@H]3[C@H](O[C@H]4CC[C@@]5(C)C(CC[C@]6(C)C5CC=C5[C@@H]7CC(C)(C)C[C@@H](O)[C@]7(C)CC[C@]56C)[C@@]4(C)CO)O[C@H](C(=O)O)[C@@H](O)[C@@H]3O)O[C@H](C(=O)O)[C@H](O)[C@@H]2O)[C@H](O)[C@H](O)[C@H]1O (stereo partly specified)
inactive: outcome (NIH3T3) inactive [at 9.27 µM] | activity change, negative = cytotoxicity (C33A) 8.86% [at 11.6 µM] | activity change, negative = cytotoxicity (CAOV3) -0.141% [at 11.6 µM] | activity change, negative = cytotoxicity (CASKI) 16.2% [at 11.6 µM] | activity change, negative = cytotoxicity (Es-2) -1.06% [at 11.6 µM] | activity change, negative = cytotoxicity (HeLa) 4.67% [at 11.6 µM] | activity change, negative = cytotoxicity (Hek293T) 5.2% [at 11.6 µM] | activity change, negative = cytotoxicity (JEG-3) 7.1% [at 11.6 µM] | activity change, negative = cytotoxicity (OV90) 2.01% [at 11.6 µM] | activity change, negative = cytotoxicity (PA-1) 0.484% [at 11.6 µM] | activity change, negative = cytotoxicity (SKOV3) 10.8% [at 11.6 µM] | activity change, negative = cytotoxicity (Tov-21-G) 13.2% [at 11.6 µM] | activity change, negative = cytotoxicity (Tov112D) 5.35% [at 11.6 µM]

CC1OC(OC2C(OC3C(O[C@H]4CC[C@@]5(C)C(CC[C@]6(C)C5CC=C5C7CC(C)(C)CC(O)[C@]7(C)CC[C@]56C)C4(C)C)OC(C(=O)O)C(O)C3O)OCC(O)C2O)C(O)C(O)C1O (stereo partly specified)
inactive: outcome (NIH3T3) inactive [at 9.27 µM] | activity change, negative = cytotoxicity (C33A) 14% [at 11.6 µM] | activity change, negative = cytotoxicity (CAOV3) 4.78% [at 11.6 µM] | activity change, negative = cytotoxicity (CASKI) -6.68% [at 11.6 µM] | activity change, negative = cytotoxicity (Es-2) 1.85% [at 11.6 µM] | activity change, negative = cytotoxicity (HeLa) 7.99% [at 11.6 µM] | activity change, negative = cytotoxicity (Hek293T) -2.65% [at 11.6 µM] | activity change, negative = cytotoxicity (JEG-3) 6.46% [at 11.6 µM] | activity change, negative = cytotoxicity (OV90) 9.07% [at 11.6 µM] | activity change, negative = cytotoxicity (PA-1) 30% [at 11.6 µM] | activity change, negative = cytotoxicity (SKOV3) 7.87% [at 11.6 µM] | activity change, negative = cytotoxicity (Tov-21-G) 6.64% [at 11.6 µM] | activity change, negative = cytotoxicity (Tov112D) 1.05% [at 11.6 µM]
